# Screen size: about 400,000 compounds; about 2,100 (0.53%) were called active. Roughly 14% stayed inconclusive and do not appear here. No rule for the calls is given here. This excerpt belongs to a sample that is enriched for actives.
# Target: Ataxin-2 (Homo sapiens) (UniProt Q99700)
# Assay: qHTS for Inhibitors of ATXN expression.
# Format: functional
# Ataxin-2 (Homo sapiens), sequence (Q99700 whole entry): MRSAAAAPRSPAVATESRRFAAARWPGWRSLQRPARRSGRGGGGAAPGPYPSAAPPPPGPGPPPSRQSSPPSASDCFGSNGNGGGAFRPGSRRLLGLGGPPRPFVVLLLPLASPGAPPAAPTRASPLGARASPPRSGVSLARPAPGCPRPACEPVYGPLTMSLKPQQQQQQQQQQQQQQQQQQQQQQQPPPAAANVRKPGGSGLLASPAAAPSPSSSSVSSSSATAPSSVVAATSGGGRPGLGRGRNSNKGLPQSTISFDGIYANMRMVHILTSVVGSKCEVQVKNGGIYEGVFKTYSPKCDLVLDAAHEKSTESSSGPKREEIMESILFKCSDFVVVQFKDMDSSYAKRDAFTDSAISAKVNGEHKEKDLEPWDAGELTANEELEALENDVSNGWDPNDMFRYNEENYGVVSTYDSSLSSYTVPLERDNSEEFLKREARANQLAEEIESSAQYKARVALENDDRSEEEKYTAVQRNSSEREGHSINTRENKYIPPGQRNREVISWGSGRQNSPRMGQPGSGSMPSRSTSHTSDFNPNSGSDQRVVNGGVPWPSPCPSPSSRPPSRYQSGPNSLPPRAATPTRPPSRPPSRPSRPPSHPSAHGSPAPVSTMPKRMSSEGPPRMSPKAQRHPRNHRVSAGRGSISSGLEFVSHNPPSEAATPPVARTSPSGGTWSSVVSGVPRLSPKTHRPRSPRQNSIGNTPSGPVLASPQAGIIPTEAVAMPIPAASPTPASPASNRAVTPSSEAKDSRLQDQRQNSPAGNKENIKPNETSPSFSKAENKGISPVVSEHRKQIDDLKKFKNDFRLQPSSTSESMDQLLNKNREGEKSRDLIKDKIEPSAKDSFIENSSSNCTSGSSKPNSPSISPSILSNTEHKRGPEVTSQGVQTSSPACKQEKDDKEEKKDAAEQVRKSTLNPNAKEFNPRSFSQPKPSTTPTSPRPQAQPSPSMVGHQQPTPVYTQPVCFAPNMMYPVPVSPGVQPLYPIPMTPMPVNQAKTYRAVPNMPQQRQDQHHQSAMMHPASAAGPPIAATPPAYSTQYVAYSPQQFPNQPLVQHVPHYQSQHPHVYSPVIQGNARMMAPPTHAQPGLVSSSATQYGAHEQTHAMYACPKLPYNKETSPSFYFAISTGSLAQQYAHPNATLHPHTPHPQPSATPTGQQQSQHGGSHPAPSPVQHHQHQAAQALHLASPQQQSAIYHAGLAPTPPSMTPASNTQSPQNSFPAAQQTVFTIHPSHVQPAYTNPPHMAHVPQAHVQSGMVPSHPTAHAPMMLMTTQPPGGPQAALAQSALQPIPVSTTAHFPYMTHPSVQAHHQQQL
row,Compound,Potency
1,O=c1ccc2cc(O)c(O)cc2o1,inactive
2,COC(=O)[C@@]1(Cc2ccc(F)cc2)[C@H]2c3cc(C(=O)N4CCCC4)n(Cc4ccccc4)c3C[C@H]2CN1C(=O)c1ccccc1,25.1 µM (active)
3,COc1cccc(CN(C)Cc2cc(=O)oc3cc(O)c(Cl)cc23)c1,inactive
4,Cc1nn2c(NCCN(C)C)c3c(nc2c1-c1ccccc1)CCCC3,35.5 µM (active)
5,O=C1CCC(=O)N1c1nc2n(n1)C(c1ccccc1)C=C(c1ccc(Br)cc1)N2 (configuration not stated),inactive
6,CCOc1ccc(OCC)c(NC(=O)CN(c2ccc(C)cc2)S(=O)(=O)c2c(C)n[nH]c2C)c1,35.5 µM (active)
7,Cc1ccc(C)c(OCCn2nnc3ccccc32)c1,inactive
8,CCCCn1c(-c2cccc(C)c2)nc2cc3nc(O)c(C(C)C)nc3cc21,31.6 µM (active)
9,Cc1ccc(Cn2c(CN3CCC(C(=O)NCc4cccnc4)CC3)cc3ccccc32)cc1,35.5 µM (active)
10,COc1ccc(C(=O)Nc2nc3n(n2)C(c2ccc(F)cc2)C=C(c2ccc(Cl)cc2)N3)cc1 (configuration not stated),inactive
11,CC(C)=Cc1c(O)n2ccccc2nc1=O,inactive
12,Nc1nc(-c2ccccc2)c(N=Nc2ccccc2Cl)s1,31.6 µM (active)
13,COCCNC(=S)N/N=C/c1ccc2c(c1)OCCO2,inactive
14,COc1ccc(C2=CC(c3cccc(C)c3)n3nnnc3N2)cc1 (configuration not stated),inactive
15,O=C1OCCN1C(=O)[C@H]1[C@H](c2ccccc2)C(c2ccccc2)=NN1c1ccc(Br)cc1,inactive
16,COCc1nnc(NS(=O)(=O)c2ccc(OC)cc2)s1,inactive
17,CC(C)(C)c1ccc(OCCCC(=O)Nc2cccc(S(=O)(=O)N3CCOCC3)c2)cc1,28.2 µM (active)
18,COc1ccc(C2CC(c3ccncc3)=NN2c2ccc(S(N)(=O)=O)cc2)cc1 (configuration not stated),inactive
19,Cc1cc(C(=O)CCl)c(C)n1CCc1ccc(F)cc1,37.7 µM (active)
20,N#CCC(=O)N/N=C/c1ccc(N2N=C(c3ccccc3)CC2c2ccccc2)cc1 (configuration not stated),inactive
21,Cc1ccc(NC2=C(C(=O)Nc3c(C)cc(C)cc3C)C(=N)C(C(=O)Nc3ccc(OC(F)(F)F)cc3)S2)cc1 (configuration not stated),18.9 µM (active)
22,CCc1ccc(C2c3c(-c4ccccc4O)n[nH]c3C(=O)N2Cc2cccnc2)cc1 (configuration not stated),22.4 µM (active)
23,COc1cccc2c(=O)c3c(cnn3C)n(C)c12,inactive

row,Compound,Potency
1,COc1ccc([C@@H](C)NC(=O)CCc2nnc(-c3cc(C)on3)o2)cc1,inactive
2,CCOc1ccc(Cl)cc1/C=N/NC(N)=O,inactive
3,CN(C)CCOC1(Cc2ccc(F)cc2)CCC(C(C)(C)C)CC1 (configuration not stated),21.2 µM (active)
4,CCc1nc(N2CCN(C(=O)CCl)CC2)c2c3c(sc2n1)CC(C)CC3 (configuration not stated),35.5 µM (active)
5,CCOC(=O)c1cc2c(=O)n3ccccc3nc2n(CC2CCCO2)/c1=N\C(=O)c1ccc(C(C)(C)C)cc1 (configuration not stated),inactive
6,CCCCCCCCNCCS(=O)(=O)NCc1ccccc1,31.6 µM (active)
7,O=C(Nc1cc[n+](-c2nc3ccccc3nc2[N-]S(=O)(=O)c2ccc(Cl)cc2)cc1)c1cccs1,inactive
8,CCOC(=O)N1CCN(c2nc(-c3ccccc3)c3cc(C)ccc3n2)CC1,inactive
9,COc1ccc(OC)c(NC(=O)c2cnc(Nc3ccc(C)c(Cl)c3)c3ccccc23)c1,inactive
10,CC(C)C(C)NC(=O)CSc1nnc(-c2c[nH]c3ccccc23)o1 (configuration not stated),inactive
11,C=CC[C@@H](Cc1ccc(F)cc1)C(=O)OC[C@@H]1CCCN1C(=O)[C@H](CC=C)CC(=O)N[C@H](CO)Cc1ccccc1,39.8 µM (active)
12,O=C1N/C(=C/c2cccn2-c2ccccc2)C(=O)N1Cc1ccc(F)cc1,inactive
13,COc1ccc(C2C=C(c3ccccc3)Nc3nnnn32)cc1 (configuration not stated),inactive
14,Cc1c(O)ccc2c(CN(C)Cc3ccccc3)cc(=O)oc12,inactive
15,CCN(CC)c1ccc2cc(-c3nc4ccccc4n3C)c(=O)oc2c1,inactive
16,Cc1ccc(Nc2cc(C)nc3nc(Cc4ccc(Cl)cc4)nn23)cc1,22.4 µM (active)
17,CCCN(CCC)CC(O)Cn1cc(/C=C/C(=O)c2ccc(OCC)cc2)c2ccccc21 (configuration not stated),inactive
18,CCOC(=O)c1cc2c(=O)n3ccccc3nc2n(C(C)C)/c1=N/C(=O)C(C)(C)Oc1ccc(Cl)cc1,inactive
19,CCCCCOc1ccc(Br)cc1CSC(=N)N,35.5 µM (active)
20,O=C(Cn1ncc(Cl)c(Cl)c1=O)N1CCN(Cc2ccccc2)CC1,39.8 µM (active)
21,COc1cc2c(cc1OC)C(C)N(S(=O)(=O)c1cnc(Cl)c(Cl)c1)CC2 (configuration not stated),12.6 µM (active)
22,COC(=O)COc1cccc2c(=O)n(CC(=O)N3CCCCC3)ccc12,inactive
23,CCN(CC)C(=O)c1cccc(-c2csc(C(C)(O)c3ccc(OC)cc3)n2)c1 (configuration not stated),15.8 µM (active)

row,Compound,Potency
1,Cc1ccc2sc(N(CCCN(C)C)C(=O)c3ccc(Br)s3)nc2c1C,35.5 µM (active)
2,CCN1C/C(=C/c2ccc(N3CCOCC3)cc2)C(=O)/C(=C/c2ccc(N3CCOCC3)cc2)C1,25.1 µM (active)
3,Cc1cc(C)c2cc(N)c(Cl)nc2n1,inactive
4,COc1c(C)cc(S(=O)(=O)N2CCOCC2)c(C)c1C,inactive
5,CC1=C(C(=O)OC(C)C)C(c2ccc(Cl)cc2)n2c(s/c(=C\c3ccc(OCC(=O)O)cc3)c2=O)=N1 (configuration not stated),inactive
6,CC(=O)N1CCC(c2c[nH]c3ccccc23)CC1,inactive
7,O=C(Nc1cc(Cl)ccc1O)C1CC(c2ccccc2O)=NO1 (configuration not stated),inactive
8,O=C(CSc1nnnn1C1CCCCC1)N1CCN(C(=O)c2ccco2)CC1,inactive
9,CCN1CCSc2ccc(C(=O)NCc3ccccc3F)cc21,inactive
10,CN1CCN(S(=O)(=O)c2ccc(Sc3nnnn3-c3ccccc3)c([N+](=O)[O-])c2)CC1,39.8 µM (active)
11,CCn1cc(C(=O)OCC(=O)Nc2ccc(C)c(Cl)c2)c(=O)c2ccc(C)nc21,inactive
12,COc1cc2cc(C(N)=O)c(N)nc2cc1OC,inactive
13,CCn1nc(C)c(/C=N/NC(=O)c2nc3nc(C)cc(C)n3n2)c1C,inactive
14,Oc1ccccc1C1=NN(c2ccccc2)C(c2ccccc2)C1 (configuration not stated),inactive
15,CCOC(=O)N1CCN(C(=O)c2cc3cc(C)ccc3[nH]2)CC1,inactive
16,CC1(C)C(=O)C=CC(=O)C(C)(C)C(=O)C=CC(=O)C(C)(C)C2=CC=C(O2)C(C)(C)C(=O)C=CC1=O,39.8 µM (active)
17,O=C1c2ccccc2-c2onc3ccc(Oc4ccccc4)c1c23,20 µM (active)
18,Cc1cccc(C2=NN(c3ccccc3)[C@H](CO)[C@H]2c2ccc(F)cc2)c1,inactive
19,Cc1cc(C)n2c(=O)c3ccc(Cl)cc3nc2c1C#N,inactive
20,CCN1CCN(C(c2ccc(C(F)(F)F)cc2)c2ccc3cccnc3c2O)CC1 (configuration not stated),inactive
21,COc1ccc2sc(-c3ccc(N(C)C)cc3)c(C#CCO)c2c1,inactive
22,O=C(Cn1sc2ccccc2c1=O)Nc1ccc(F)cc1,31.6 µM (active)
23,COc1ccc(S(=O)(=O)N(CC(=O)NCc2ccccc2)c2ccc(C)cc2)cc1OC,35.5 µM (active)

row,Compound,Potency
1,CCCc1[nH]c2ccc(C#N)cc2c1CCC,35.5 µM (active)
2,Cc1ccsc1CN(C)CC(=O)NCC(=O)Nc1ccc(F)cc1,inactive
3,CCNc1nc(NCC)nc(N/N=C(\C)c2ccc(OC)cc2)n1,inactive
4,O=S(=O)(CCN1CCN(c2ccccn2)CC1)c1ccc(F)cc1,inactive
5,C=CCNc1nnc(SC2CC(=O)N(c3ccc(OC)cc3)C2=O)s1 (configuration not stated),39.8 µM (active)
6,CC(C)C[C@H](NC(=O)c1[nH]cnc1C(=O)N[C@@H](Cc1ccccc1)C(=O)OC(C)(C)C)C(=O)OC(C)(C)C,25.1 µM (active)
7,CCOc1ccccc1C1C(C(=O)OC)=CN(C)C=C1C(=O)OC,inactive
8,Cc1ccc(S(=O)(=O)N2C[C@@H](C)[C@]3(C2)[C@H](O)[C@H](OC(=O)Nc2cccs2)C[C@H]2C(=O)N(c4ccccc4)C(=O)[C@H]23)cc1,35.5 µM (active)
9,Cc1cc(Nc2cccc(Cl)c2)nc2ccc(NC(=O)c3cncc(Br)c3)cc12,inactive
10,COc1ccc2c(c1)CCc1cn3nc(C)cc3nc1-2,inactive
11,Cc1cc(N2CCN(C)CC2)nc2ccc(NC(=O)Nc3ccccc3)cc12,17.8 µM (active)
12,COc1ccc(C2CC(c3ccccc3)=NN2c2ccc(S(N)(=O)=O)cc2)cc1 (configuration not stated),inactive
13,CCCc1cc(C(=O)Nc2cc(C)on2)no1,inactive
14,COC(=O)CCC(=O)N1CCCC(N2CCN(c3cccc(C(F)(F)F)c3)CC2)C1 (configuration not stated),inactive
15,N=c1c(C(=O)NC2CCCCC2)cc2c(=O)n3ccccc3nc2n1Cc1cccnc1,inactive
16,Cc1ccccc1-c1nnn(CC(=O)Nc2ccc3c(c2)OCO3)n1,inactive
17,CCN(Cc1ccc(NC(C)=O)cc1)CC1CCCN(CCc2cccc(F)c2)C1 (configuration not stated),inactive
18,COc1ccc(-n2nc3c(N4CCCC(C(=O)NCc5cccc(F)c5)C4)nnc(C)c3c2C)cc1 (configuration not stated),20 µM (active)
19,CC1CCC(NC(=O)c2nn(C)c3c2CS(=O)(=O)c2ccccc2-3)CC1 (configuration not stated),39.8 µM (active)
20,CCCCc1cc(=O)oc2cc(OCC(=O)Nc3cccnc3)c(Cl)cc12,inactive
21,Clc1ccc(-c2nc3cnccn3c2NC2CCCC2)cc1,inactive
22,O=C(NCc1ccc(F)cc1)c1ccc(CS(=O)(=O)c2ccc(Br)cc2)o1,inactive
23,COc1ccc(NC(=O)CSc2nc(C)cs2)c(OC)c1,inactive

# Source: ChEMBL document CHEMBL1201862, “PubChem BioAssay data set” (2004)
